Most compounds without a hit are left out; they make up all but 4% or so of the library.
D1 PAM: human D1 dopamine receptor positive modulation. P21728. HEK293 TREx D1 cells, calcium flux, dopamine EC20 potentiation. potentiation, % at 10 µM. actives 0.036% (n = 360,000); in the data active = potentiation above about 30%; note: 0% is about no effect
TRHR enhancer: TRH receptor (human) allosteric enhancement; TRHR cells, fluo-8 calcium fluorescence, EC20 TRH enhancement; actives 0.66% (n = 360,000); enhancement, % at 2 µM; in the data active = enhancement above about 30%; note: 0% is about no effect
Target sequence (P34981 whole entry, looked up): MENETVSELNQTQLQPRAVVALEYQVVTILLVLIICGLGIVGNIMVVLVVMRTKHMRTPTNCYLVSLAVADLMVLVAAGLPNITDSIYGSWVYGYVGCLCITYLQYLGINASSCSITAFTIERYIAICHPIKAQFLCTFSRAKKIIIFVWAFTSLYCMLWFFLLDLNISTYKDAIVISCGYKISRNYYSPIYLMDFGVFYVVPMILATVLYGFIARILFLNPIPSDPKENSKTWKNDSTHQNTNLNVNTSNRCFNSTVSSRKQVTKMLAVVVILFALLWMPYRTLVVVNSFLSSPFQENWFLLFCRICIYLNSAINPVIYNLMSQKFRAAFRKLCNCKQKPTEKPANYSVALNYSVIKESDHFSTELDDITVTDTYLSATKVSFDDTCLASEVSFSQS
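Enhancer read-out: after compound pinning and an initial kinetic agonist-mode read, an EC20 of TRH (10 nM final) was injected and fluo-8 calcium signal (Ex 480/Em 530) followed at 1 s/cycle for 100 cycles in TRHR-expressing cells.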
Glioma ERSR ind: ER stress response induction in glioma | U87-MG GRP78 promoter luciferase reporter, 16 h | Potency, µM, without a hit: top-dose activation, actives largely listed as activators | actives 0.02% (n = 420,000) | AID 602332; active = well fitted activation curve with a large enough effect; note: potency is the fitted concentration of half-maximal effect; series mostly up to about 76 µM; % of control where 0% means no effect; nearly all actives have a fitted effect of over 35% in size
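ERSR induction read as luciferase luminescence (Bright-Glo, 10 min at room temperature) in stably transfected human U87-MG glioma cells exposed to compounds for 16 h, using GRP78 as sensor.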
TRHR ag: agonists of human TRH receptor; actives 0.18% (n = 360,000); P34981; activation, % at 2 µM; TRHR cells, calcium flux fluo-8, FDSS agonist mode; note: 0% is about no effect
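Steps: seed TRHR cells overnight; add fluo-8 no-wash Ca dye, RT 30 min–1.5 h; record 10 s baseline; pin-transfer compounds; monitor fluorescence 1 cycle/s for the agonist window. Calcium increases flag candidate agonists.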
D1 ag: agonists of human D1 dopamine receptor | P21728 | HEK293 T-REx D1 cells, calcium flux, agonist mode | activation, % at 2 µM | actives 1% (n = 360,000); note: 0% is about no effect
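Agonism was scored from calcium flux recorded over 180 s (1 read/s) after pintool compound addition, following a 10-cycle baseline. Cells were inducible force-coupled HEK293 TREx D1, plated overnight at 30 C and loaded with no-wash calcium dye.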
D1 antag: blocks dopamine activation of the human D1 receptor; AID 504652; P21728; HEK293 TREx D1 cells, calcium flux, dopamine EC80; stronger effect = lower value; actives 3.2% (n = 360,000); activity change, negative = inhibition, % at 10 µM; in the data active = activity change below about -30%; note: % is set by controls: 0 for no effect and ±100 for the full control effect
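Inducible Hek293 Trex D1 cells (tetracycline, overnight, 30 C). Calcium dye 30–90 min RT. Antagonist mode: EC80 dopamine added after 180 s compound read.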
Starred values were filed as active, the others as inactive; nt = not tested or not shown; ! = not active in a repeat. Cut-off read from the data, not from the text of the source, unless noted: active = activation above about 30%; inactive = the rest.

SMILES	D1 PAM	TRHR enhancer	Glioma ERSR ind	TRHR ag	D1 ag	D1 antag
O=C(/C=C/c1ccc(O)cc1)OC[C@H]1O[C@@H](Oc2c(-c3ccc(O)cc3)oc3cc(O)cc(O)c3c2=O)[C@H](O)[C@@H](O)[C@@H]1O	nt	nt	2%	nt	nt	nt
O=C(Nc1nnc(-c2cccs2)o1)c1cccc(C(F)(F)F)c1	nt	7	0%	-1	26	-50*
COc1ccc(CNC(=O)CSc2ncc3c(n2)-c2cc(Cl)ccc2N(Cc2ccccc2)S3(=O)=O)cc1	-8	4	-2%	0	6	-43*
CC(=O)Nc1ccc(-c2ccccc2)s1	-3	-1	-3%	-1	3	4
COc1ccc(S(=O)(=O)N(C)CC(=O)N2CCOCC2)cc1	-3	6	-2%	1	0	-12
Cc1cccc(-c2nn3c(=O)cc(CN4CCN(C(=O)c5ccccc5Br)CC4)nc3s2)c1	-5	2	-2%	0	0	-34*
COc1cc2nc(CN(C)Cc3ccc(Cl)cc3)[nH]c(=O)c2cc1OC	3	-2	-5%	1	4	19
COc1ccc(S(=O)(=O)N(C)c2ccc(C(=O)Nc3cccnc3)cc2)cc1	-2	-3	-2%	0	3	-33*
CCN(CC)S(=O)(=O)c1ccc(Oc2ccccc2OC)cc1	-3	-4	2%	0	8	-15
O=C(NNC(=O)c1ccc(NC(=O)c2ccccc2)cc1)c1ccc(F)cc1	-3	-5	-1%	2	4	-67*
COc1cc(Cn2c(=O)oc3ccc(C)cc32)ccc1OC(C)C	-12	-9	-2%	1	11	-33*
CC(C)(C)OC(=O)Cc1nnc(-c2cc3ccccc3[nH]2)o1	-1	-7	nt	1	3	7
Cc1ccccc1C(=O)Nc1cccc(-c2ccc(N3CCOCC3)nn2)c1	-1	-3	7%	-1	5	-37*
C=C1C=C(C(F)F)n2ncc(C(=O)N3CCN(c4ccccc4)CC3)c2N1	nt	nt	-2%	nt	nt	nt
O=C1NN(c2ccccc2)C(=O)/C1=C\c1coc2ccc(O)cc2c1=O	-7	7	-4%	2	1	-70*
Cc1cc(CNCc2cn(C)nc2-c2ccc(Oc3ccccc3)cc2)on1	-2	-2	-6%	0	0	2
CCC(=O)Nc1sc2c(c1C(N)=O)CCN(Cc1ccccc1)C2	1	-3	13%	39*	166*	-11
Cc1ccc(-c2noc(-c3nnn(CC(=O)Nc4cc(C)cc(C)c4)c3N)n2)cc1	-2	5	nt	-1	3	2
O=C(NCC1CCCCC1)c1cc(S(=O)(=O)N2CCCCC2)ccc1Cl	1	2	-3%	-1	1	20
ON=C(CCc1ccccc1)CCc1ccccc1	nt	nt	-4%	nt	nt	nt
COc1ccc(NC(=O)CSc2nncs2)cc1OC	-6	1	-2%	0	2	0
CCN(CC)c1ccc2cc(-c3nc(-c4ccccc4F)no3)c(=O)oc2c1	2	4	0%	65*	204*	-13
CCc1ccc(N2CC(C(=O)OCC(=O)Nc3ccc(C(C)=O)cc3)CC2=O)cc1 (stereo not given)	nt	7	3%	0	9	-27
CCOc1ccc(NC(=O)c2cccc3c(=O)c4c([nH]c23)CCCC4)cc1	-2	1	-4%	0	3	6
CC1(OC(=O)CCc2ccccc2)C(=O)C=C2C=C(c3ccc(C#N)cc3)N(c3ccccc3)C=C2C1=O (stereo not given)	-5	6	-1%	0	7	-37*
CCCCCCc1cc2cc(C(N)=O)c(=N)oc2cc1O	1	-1	nt	0	-1	8
O=[N+]([O-])c1ccc(N2CCN(C(=S)Nc3cccc(F)c3)CC2)cc1	-4	-3	-4%	1	12	-38*
Oc1cc2c(cc1CN1CCN(c3ncccn3)CC1)OCO2	-5	1	0%	0	3	3

Assay outcomes deposited in PubChem by National Center for Advancing Translational Sciences (NCATS).
